Source: PubChem BioAssay (NCATS)
Results filed as inconclusive are left out. Activity calls are given as the source filed them. Calls come from the whole dose curve; as a rule, active = well fitted curve in the direction sought with a large enough effect; inconclusive = small, poorly fitted or top-dose-only effect, or another doubt; inactive = no such curve, though single readings can be large; an effect the other way counts as inactive or inconclusive. Peptide text beside a SMILES is read from it. * marks the point of attachment. Cbz = O=C(OCc1ccccc1)*

Test: Quantitative highthroughput screen to assess conditional lethalithy of NOMO1 cells grown in Human Plasma-Like Medium with dialyzed fetal bovine serum (HPLM+ds) (AID 1963878);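 for viability: 100% = DMSO wells and 0% = empty wells on each plate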
Conditions: NOMO1 AML cells in HPLM+ds, CellTiter-Glo viability, 48 h; series mostly up to 45.8 µM; viability: at the top concentration
How it was run: (§1)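 Each medium arm—HPLM with 10% dialyzed FBS, or RPMI1640 with 5 mM glucose and 10% untreated or dialyzed FBS—was screened against an 11-point, 3-fold compound titration for 48 h at 37 °C, with CellTiter-Glo luminescence as endpoint.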
Note: nearly all actives have a fitted effect of over 35% in size.
Potency is the fitted concentration of half-maximal effect.

SMILES | Potency | viability
O=C1CCCC2=C1C(c1[nH]ncc1Cl)N=C(Nc1nc3ccccc3o1)N2 (stereo not given) | 18.7 µM (active) | –
CCN1CCN(c2ccc(Nc3cc(N(C)C(=O)Nc4c(Cl)c(OC)cc(OC)c4Cl)ncn3)cc2)CC1 | 3.32 µM (active) | –
O=C1NC(=O)C(c2cnc3ccccn23)=C1c1cn2c3c(cccc13)CN(C(=O)N1CCOCC1)CC2 | – | 113% (inactive)
CC(C)(C)c1nc2c3cc[nH]c(=O)c3c3cc(F)ccc3c2[nH]1 | 2.09 µM (active) | –
CO[C@@H]1C(N(C)C(=O)c2ccccc2)C[C@H]2O[C@]1(C)n1c3ccccc3c3c4c(c5c6ccccc6n2c5c31)C(=O)NC4=O (stereo not given in full) | 9.35 µM (active) | –
N#Cc1ccnc(Nc2cc(C3CCN(C4COC4)CC3)cc(N3CCC(F)(F)C3)n2)c1 | 14.8 µM (active) | –
CCCCS(=N)(=O)CCC(N)C(=O)O (stereo not given) | 16.6 µM (active) | –
CC(O)(C#Cc1ccc2c(c1)N(c1nc(N)ncc1Cl)CC2)c1nccs1 (stereo not given) | – | 67% (inactive)
COc1c(C)cnc(Cn2cnc3c(Cl)nc(N)nc32)c1C | 0.662 µM (active) | –
CCCc1nn(C)c2c(=O)[nH]c(-c3cc(S(=O)(=O)N4CCN(C)CC4)ccc3OCC)nc12 | – | 67.8% (inactive)
Nc1nc2c(ncn2COC(CO)CO)c(=O)[nH]1 | 23.5 µM (active) | –
Cc1ccccc1-n1c(Cn2nc(-c3cccc(O)c3)c3c(N)ncnc32)nc2cccc(C)c2c1=O | 1.66 µM (active) | –
Nc1nc(Nc2ccc(S(N)(=O)=O)cc2)nn1C(=O)c1c(F)cccc1F | 18.7 µM (active) | –
CNC(=O)c1nn(C)c2c1C(C)(C)Cc1cnc(Nc3ccc(N4CCN(C)CC4)cc3)nc1-2 | 8.33 µM (active) | –
Cc1ccc(C(=O)Nc2cccc(C(F)(F)F)c2)cc1-c1ccc2nc(NCCN3CCOCC3)ncc2c1 | 4.18 µM (active) | –

Test: Quantitative highthroughput screen to assess conditional lethalithy of P12 Ichikawa cells grown in Human Plasma-Like Medium with dialyzed fetal bovine serum (HPLM+ds) (AID 1963879)
Conditions: ATP luminescence, 48 h; Potency: viability; series mostly up to 45.8 µM; viability: at the top concentration
How it was run: as §1

SMILES | viability | Potency
C[N+](C)(C)CC(=O)O | 106% (inactive) | –
COCCCN1CCC(NC(=O)c2cc(Cl)c(N)c3c2OCC3)CC1 | 94.4% (inactive) | –
CNC(=O)c1ccc(Nc2ncc(C(F)(F)F)c(NCc3nccnc3N(C)S(C)(=O)=O)n2)cc1 | 97.5% (inactive) | –
Cc1cc2c(s1)Nc1ccccc1N=C2N1CCN(C)CC1 | 88.2% (inactive) | –
CC1Cc2ccccc2N1NC(=O)c1ccc(Cl)c(S(N)(=O)=O)c1 (stereo not given) | 95.5% (inactive) | –
Nc1[nH]c(=O)ncc1F | 102% (inactive) | –
CC1(C)O[C@H]2CC(=O)OC[C@]23[C@H]2CC[C@@]4(C)[C@H](c5ccoc5)OC(=O)[C@H]5O[C@]54[C@]2(C)C(=O)C[C@@H]13 | 101% (inactive) | –
O=C(/C=C\n1cnc(-c2cc(C(F)(F)F)cc(C(F)(F)F)c2)n1)NNc1cnccn1 | – | 0.588 µM (active)
CCCc1cc(C(N)=S)ccn1 | 98.9% (inactive) | –
C=C1C(=O)[C@@]23C(CC[C@@H]1[C@H]2O)[C@@]12CO[C@]3(O)[C@@H](O)[C@@H]1C(C)(C)CC[C@@H]2O (stereo not given in full) | – | 13.2 µM (active)
CCc1ccc(OCc2ccccc2C(=O)Nc2ccc3nc(C)cc(N)c3c2)cc1 | – | 9.35 µM (active)
CC1(C)CCC(c2ccc(Cl)cc2)=C(CN2CCN(c3ccc(C(=O)NS(=O)(=O)c4ccc(N[C@H](CCN5CCOCC5)CSc5ccccc5)c(S(=O)(=O)C(F)(F)F)c4)cc3)CC2)C1 | – | 0.118 µM (active)
CC(C)C[C@@H](C=O)NC(=O)[C@H](CC(C)C)NC(=O)[C@H](CC(C)C)NC(=O)OCc1ccccc1 (Cbz-Leu-Leu-Leu-aldehyde) | – | 2.96 µM (active)
O=C(O)CCNC(=O)c1ccc(N=Nc2ccc(O)c(C(=O)O)c2)cc1 | 103% (inactive) | –
CN1CCN(c2ccc(C(=O)Nc3n[nH]c4ccc(Cc5cc(F)cc(F)c5)cc34)c(NC3CCOCC3)c2)CC1 | – | 23.4 µM (active)
CCN(c1ccccc1)c1cc(NC)[n+](C)c(C)n1 | 101% (inactive) | –
CC1CCN(c2cc(N3CCN(C)CC3)ccc2NC(=O)c2cc(C#N)c[nH]2)CC1 | 101% (inactive) | –
C[C@H]1[C@@H](OC(=O)CCC(=O)O)O[C@@H]2O[C@@]3(C)CC[C@@H]4[C@H](C)CC[C@@H]1[C@@]24OO3 | – | 11.8 µM (active)
O=S(=O)(O)CCS | – | 3.72 µM (active)
COCCNCCCn1c(C(=O)CF)c(-c2ccc(C)cc2)c2c(N)ncnc21 | 94.4% (inactive) | –
NCCCC(N)(C(=O)O)C(F)F (stereo not given) | 98.7% (inactive) | –
Nc1[nH]nc2nnc(-c3c(-c4ccccc4)nn4ccccc34)cc12 | – | 8.33 µM (active)
COC(=O)C1C2CC3c4[nH]c5cc(OC)ccc5c4CCN3CC2CC(OC(=O)c2cc(OC)c(OC)c(OC)c2)C1OC (stereo not given) | 101% (inactive) | –
OC(CCN1CCCCC1)(c1ccccc1)C1CC2C=CC1C2 (stereo not given) | 101% (inactive) | –
CCOc1ccccc1OCCNC(C)Cc1ccc(OC)c(S(N)(=O)=O)c1 (stereo not given) | 97.5% (inactive) | –
